In the library only some 3.1% were active in any assay of this set; here they are far more common.
S1P3 antagonist = antagonists of human S1P3 receptor; Q99500; CHO S1P3 NFAT-BLA reporter, FRET fluorescence, antagonist mode; inhibition, % at 4.98 µM; 170,000 tested, 0.27% active;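 active means inhibition above the plate cutoff, the mean inhibition of test wells on that plate plus 3 SD, cut at about 28% in these data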;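 further: cells challenged with S1P at its EC80 of 0.8 µM; blue over green emission ratio from cleaved BLA substrate after 4 h stimulation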
Target sequence (Q99500 whole entry, looked up): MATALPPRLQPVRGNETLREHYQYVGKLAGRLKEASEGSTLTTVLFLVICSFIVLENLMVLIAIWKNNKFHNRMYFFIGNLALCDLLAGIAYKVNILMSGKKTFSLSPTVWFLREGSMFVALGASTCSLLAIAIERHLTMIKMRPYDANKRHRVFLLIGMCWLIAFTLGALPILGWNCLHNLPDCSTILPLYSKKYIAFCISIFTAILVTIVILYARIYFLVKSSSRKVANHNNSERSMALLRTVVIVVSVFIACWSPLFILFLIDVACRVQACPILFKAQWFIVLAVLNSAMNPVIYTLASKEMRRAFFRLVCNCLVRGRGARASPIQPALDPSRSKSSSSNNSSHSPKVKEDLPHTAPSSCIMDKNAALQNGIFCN
PGE2 EP2 inh = inhibitors of human EP2 prostaglandin E2 receptor. P43116. C6 glioma cells expressing human EP2, cAMP TR-FRET; cells stimulated with saturating PGE2. inhibition, % at 25 µM. 260,000 tested, 0.52% active;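 active means percent inhibition above 40 after rounding to a whole number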;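 further: rat C6 glioma host cells with rolipram phosphodiesterase inhibitor present; the protocol text gives 20 µM as final concentration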
Target sequence (P43116 whole entry, looked up): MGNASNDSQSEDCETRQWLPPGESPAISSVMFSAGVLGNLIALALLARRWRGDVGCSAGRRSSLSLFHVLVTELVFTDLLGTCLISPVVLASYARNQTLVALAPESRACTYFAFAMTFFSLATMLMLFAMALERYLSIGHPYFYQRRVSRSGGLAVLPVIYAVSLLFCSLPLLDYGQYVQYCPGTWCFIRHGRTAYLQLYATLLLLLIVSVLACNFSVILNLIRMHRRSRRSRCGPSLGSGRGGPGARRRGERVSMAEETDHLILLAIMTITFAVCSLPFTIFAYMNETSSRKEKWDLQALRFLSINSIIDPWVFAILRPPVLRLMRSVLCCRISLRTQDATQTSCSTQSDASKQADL
EP2 mod = EP2 receptor (human) modulation | 260,000 tested, 0.83% active | AID 940 | induction, % at 25 µM | P43116 | EP2-expressing cells, cAMP HTRF FRET, PGE2 co-stimulation;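 active means compounds whose cAMP rise, as percent of the full-agonist control response, exceeds 60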;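 further: rat C6 glioma line stably carrying human EP2 under a CMV promoter; the protocol text gives 20 µM as final concentration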
KCC2 mod = modulates chloride dependent transport by human KCC2. KCC2 cells, thallium flux FluoZin-2 fluorescence. B-score of Tl+ flux slope (higher = more flux/activation; lower = inhibition) at 10 µM. 190,000 tested, 2.2% active. AID 1456;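 active means thallium flux slope and its plate-corrected score both differing from the plate sample mean at a set confidence after two filtering rounds, in either direction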;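 further: slope of fluorescence scaled to starting intensity during 10 to 20 s after thallium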
KCC2 sec1 = KCC2 (human) modulation, secondary assay; 3,700 tested, 15% active; HEK293-KCC2, thallium flux, FluoZin2 fluorescence; hits give high values; normalised thallium flux (F/F0 slope) at 10 µM; shares compounds with KCC2 mod;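 active means thallium flux slope above the same plate's solvent-only control mean plus 3 SD; inconclusive means the two replicate wells disagree; inactive means no significant difference from solvent-only control wells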
KCC2 bumet counter = thallium flux persisting under bumetanide in KCC2 cells, counter-screen secondary assay; HEK293-KCC2 + bumetanide/ouabain, thallium flux FluoZin2; hits give high values; 3,700 tested, 49% active; normalized thallium flux at 10 µM; AID 1714; shares compounds with KCC2 mod;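 active means thallium entry rate above the same plate's blocked-transporter control wells by more than 3 SD; inconclusive means the two repeat wells disagree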;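 further: raw slope of fluorescence over initial fluorescence between 10 and 20 s after thallium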
KCC2 sec2 = KCC2 (human) modulation, second secondary assay. shares compounds with KCC2 mod. HEK293-KCC2, thallium flux FluoZin2 fluorescence; actives lie on both sides; F/F0 rise rate, 10–20 s post-thallium. normalized thallium flux at 10 µM. 3,700 tested, 23% active;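 active means thallium flux slope more than 3 SD above or below the plate's solvent-only control mean, mostly below; inconclusive means the two repeat wells disagreed; inactive means no significant shift from solvent-only controls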
HEK293 Tl flux = acts in parental HEK cells, KCC2 counter-screen; HEK293 parental cells, thallium flux FluoZin2, ouabain; baseline-ratio fluorescence slope, 10–20 s after thallium; thallium flux rate (normalised fluorescence) at 10 µM; shares compounds with KCC2 mod; 3,700 tested, 46% active;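 active means thallium flux rate significantly above the same plate's solvent-only control wells, beyond their mean plus 3 SD; inconclusive means the two replicate wells gave conflicting results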
KCC2 ouabain = confirmation of human KCC2 modulators with ouabain. shares compounds with KCC2 mod. HEK293-KCC2, thallium flux FluoZin2 fluorescence; bidirectional: low = inhibitor, high = activator. raw Tl+ flux slope (below DMSO = inhibition, above = activation) at 10 µM. 3,700 tested, 48% active. AID 1717;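 active means thallium flux slope beyond 3 SD from same-plate DMSO control mean in most replicates, usually higher, sometimes lower; inconclusive means repeat tests gave conflicting results; inactive means no significant difference from controls in most replicates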;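 further: slope of initial-normalized fluorescence between seconds 10 and 20 after thallium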
HEK counter2 = parental HEK flux effect, counter-screen 2; AID 1718; thallium flux slope at 10 µM; shares compounds with KCC2 mod; HEK293 parental, thallium flux FluoZin-2 fluorescence slope; 3,700 tested, 33% active;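 active means thallium flux slope above the same plate's solvent-control mean plus 3 SD in both duplicate wells; inconclusive means duplicate wells that disagreed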;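 further: run without ouabain in cells lacking the KCC2 cotransporter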
Hits are given with their value; – = inactive; ? = inconclusive; · = no result shown.

SMILES	S1P3 antagonist	PGE2 EP2 inh	EP2 mod	KCC2 mod	KCC2 sec1	KCC2 bumet counter	KCC2 sec2	HEK293 Tl flux	KCC2 ouabain	HEK counter2
CC(C)n1c(-c2ccc(N(C)C)cc2)nc2ccccc21	–	–	–	-3.3	–	–	–	?	–	–
Cc1ccc(NC(=S)NC(NC(=O)c2ccco2)C(Cl)(Cl)Cl)cc1 (configuration not stated)	·	–	–	8.2	–	–	–	–	–	–
O=C(NC(=S)Nc1ccc(CN2CCCCC2)cc1)c1ccco1	–	–	–	4	–	0.035	–	0.015	0.042	?
Cc1ccnc(NS(=O)(=O)c2cc(Cl)ccc2Cl)c1	·	–	–	·	·	·	·	·	·	·
Cc1cccc(OCC(=O)N/N=C/CC(C)c2ccccc2)c1C (configuration not stated)	–	–	–	-4.5	–	–	–	–	?	–
CCc1ccc2c(c1)C1N=NC(SCC(=O)N(C)C3CCCCC3)=NC1N2C (configuration not stated)	·	–	–	·	·	·	·	·	·	·
COc1ccc(NC(=O)CC2CCCC2)cc1S(=O)(=O)N1CCCCC1	–	–	–	–	·	·	·	·	·	·
COC(=O)c1c(NC(=O)c2ccc(Cl)c(Cl)c2)sc(C(=O)Nc2ccccc2OC)c1C	·	–	–	·	·	·	·	·	·	·
Cc1ccc(/C=N/NC(=O)NC2CCCCC2)o1	–	–	–	–	·	·	·	·	·	·
Cc1ccc(S(=O)(=O)N(Cc2cc3cc4c(cc3[nH]c2=O)OCCO4)CC2COCCO2)cc1 (configuration not stated)	·	–	–	·	·	·	·	·	·	·
C=CCn1c(-c2cc(-c3ccc(C)cc3)nc3ccccc23)n[nH]c1=S	–	–	–	36.5	0.0147	0.107	–	0.0309	0.0519	0.0122
COc1ccc(Cl)cc1C(=O)NNC(=S)NC(=O)c1cc(-c2ccccc2)nc2ccccc12	·	·	–	4.8	–	0.0087	–	0.012	–	–
Clc1ccc2nc(C3CCN(Cc4nnnn4C4CCCCC4)CC3)[nH]c2c1	·	–	–	-4.43	–	–	–	–	?	–
Cc1ccc2nc3c(cc2c1)CN(Cc1ccco1)C(=NCC1CCCO1)S3 (configuration not stated)	–	–	–	3	–	?	–	–	–	–
CCOc1ccc(NC(=O)CSc2nnc(CCNC(=O)c3ccc(OC)cc3)n2CC)cc1	·	·	–	·	–	?	–	–	–	?
Cc1ccc(C(O)CN2CCC3(CC2)CC(O)c2ccccc2O3)cc1C (configuration not stated)	·	–	–	·	·	·	·	·	·	·
CC(C)Oc1cccc(-c2cc(C(=O)NC(=S)N(C)c3ccccc3C(=O)O)c3ccccc3n2)c1	–	–	–	4.4	?	0.02	–	0.011	?	0.014
COc1ccc2[nH]c(=O)c(CN(CCN(C)C)C(=S)Nc3ccc(C)cc3)cc2c1	·	–	–	·	·	·	·	·	·	·
O=C(Cn1cc(/C=C2\C(=O)NC(=O)N(c3ccccc3)C2=O)c2ccccc21)NCc1ccco1	·	–	–	·	·	·	·	·	·	·
N#CC1=C(N)SC(N)=C(C#N)C1c1ccc([N+](=O)[O-])cc1	–	–	–	–	·	·	·	·	·	·
Cc1ccc(S(=O)(=O)N2CCCCC2)cc1NC(=S)NC(=O)c1ccco1	–	–	–	22	–	0.016	–	0.013	?	?
COc1cccc(CN2CCN(C(=O)Nc3ccccc3F)[C@@H](C)C2)c1	·	·	–	·	·	·	·	·	·	·
CSC1=NS(=O)(=O)c2c(C)nn(C)c2S1	–	–	–	-4	–	–	–	?	–	?
Oc1ccc(N=Nc2ccc3c(c2)OCO3)c2ccccc12	–	–	–	9	–	0.011	–	0.011	0.02	–
O=C(CSc1nnc(-c2ccc(O)cc2)o1)N1c2ccccc2Sc2ccccc21	·	–	–	·	·	·	·	·	·	·
SMILES	S1P3 antagonist	PGE2 EP2 inh	EP2 mod	KCC2 mod	KCC2 sec1	KCC2 bumet counter	KCC2 sec2	HEK293 Tl flux	KCC2 ouabain	HEK counter2
CCn1c(SCc2ccc(C(C)(C)C)cc2)nnc1-c1ccncc1	·	–	–	·	·	·	·	·	·	·
O=C(N/N=C/C(Br)=C/c1ccccc1)c1n[nH]c2c1CCC2	·	–	–	·	–	–	–	–	?	–
Cc1ccc(C)c(S(=O)(=O)NC(CC(C)C)C(=O)O)c1 (configuration not stated)	·	·	–	5.61	–	?	–	–	–	–
Nc1c(C(=O)c2ccc(Cl)cc2)sc2nsc(SCCN3CCOCC3)c12	–	–	–	–	·	·	·	·	·	·
CCCn1nc([N+](=O)[O-])c(C(C#N)c2nc3ccccc3s2)c(Cl)c1=O (configuration not stated)	·	–	–	-6.1	–	0.0059	?	0.0058	0.011	0.0081
CC1CCCCN1C(=O)CSc1ccc(-c2ccc(F)cc2)nn1 (configuration not stated)	–	–	–	·	–	–	0.028	–	0.017	–
O=C(CN1C(=O)NC2(CCCCCC2)C1=O)N1CCC(Cc2ccccc2)CC1	–	–	–	-4.9	–	0.025	?	0.012	0.017	–
CSc1ccccc1NC(=S)N/N=C/c1cccn1Cc1ccc(F)cc1	–	–	–	4.14	–	0.0106	–	0.0106	–	0.0135
O=C(NC(=S)NC1CCCC1)c1ccccc1Br	–	–	–	8.8	0.013	0.055	–	0.022	?	0.015
O=c1cc(CN2CCc3ccccc32)c2ccc(O)cc2o1	–	–	–	·	–	–	–	–	0.0176	–
CC(C)(C)NC(=S)N/N=C/c1c(Cl)cccc1Cl	–	–	–	7.8	–	0.0094	–	0.012	–	0.013
CCc1nnc(NS(=O)(=O)c2ccc(NC(=S)NC(=O)/C=C/c3ccc(C(C)C)cc3)cc2)s1	·	–	–	–	·	·	·	·	·	·
CCOc1ccc(NC(=O)CSc2nc3ccccc3cc2C)cc1	·	–	–	·	·	·	·	·	·	·
O=S(=O)(c1cccc2cccnc12)N1CCN(Cc2ccc3c(c2)OCO3)CC1	–	–	–	·	·	·	·	·	·	·
O=C(Nc1nnc(C2CC2)o1)c1ccc(S(=O)(=O)N2CCCc3ccccc32)cc1	–	·	–	4.4	0.012	0.025	–	0.012	?	–
CC(C)C(=O)N1CCN(c2ccc(NC(=O)c3ccccc3)cc2Cl)CC1	·	–	–	·	·	·	·	·	·	·
CCC(=O)Nc1nc(-c2ccccc2)ns1	·	–	–	2.47	–	–	–	–	–	–
Cc1noc(C)c1C(=O)N1CCC2(CC1)NC(=O)c1ccccc1O2	·	·	–	·	·	·	·	·	·	·
Cc1cc(C)c(C#N)c(SCc2ccccc2)n1	·	–	–	–	·	·	·	·	·	·
O=C(Nc1nc2c(Cl)cccc2s1)c1ccc(Br)o1	–	–	–	·	?	0.0267	–	0.0342	0.0309	0.0136
